Bioassay records (PubChem)
Sampled rows, rich in hits. Any-hit rate of the full collection: about 10%.
Sfp inh: inhibitors of Bacillus subtilis Sfp phosphopantetheinyl transferase; Q9F4F7; Biochemical Sfp PPTase activity, qHTS; Potency, µM, inactives show largest response in the series, negative = inhibition, most hits filed as inhibitors; actives 3.5% (n = 310,000);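 further: the enzyme is Sfp with the accession as filed and its product quenches rhodamine fluorescence; potency means the concentration at half of the fitted maximal effect; 0% = enzyme reaction without inhibitor and -100% = no enzyme wells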
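Fluorescence-quenching assay: 15 nM Sfp-PPTase preincubated 15 min at room temperature with compound, then 5 uM rhodamine-CoA and 12.5 uM BHQ-2-labelled YbbR peptide added. Fluorescence (ex 525/em 598 nm) read at start and after 30 min; difference gives rate.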
MmCpn inh: blocks the Methanococcus maripaludis chaperonin Mm-Cpn; purified Mm-Cpn ATPase, ADP Transcreener TR-FRET; Potency, µM (top dose mostly 76.9 µM), inactives show at the top dose activity, negative = inhibition, most hits filed as inhibitors; actives 0.031% (n = 330,000); further: potency means the concentration at half of the fitted maximal effect; nearly all actives have a fitted effect of over 80% in size
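Inhibition of chaperonin ATP hydrolysis is measured as reduced ADP production, detected by competitive TR-FRET in which signal falls with ADP. Final enzyme 25 nM and ATP 10 uM, reacted 30 min at 37°C.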
PLK1 PBD block: blocks phosphopeptide binding to human PLK1 polo-box domain; actives 2.8% (n = 360,000); P53350; Potency, µM, inactives show max response, negative = inhibition, most hits filed as inhibitors; Plk1 PBD binding of FITC phosphopeptide, fluorescence polarization; further: potency means the concentration at half of the fitted maximal effect; series mostly up to about 57 µM; nearly all actives have a fitted effect of over 65% in size
VDR inh: blocks the human vitamin D receptor; P11473; VDR-SRC2-3 peptide fluorescence polarization, 2 h; Potency, µM, without a hit: max response, negative = inhibition, most hits filed as inhibitors; actives 0.93% (n = 400,000); AID 504847; further: potency means the concentration at half of the fitted maximal effect
Target sequence (P11473 whole entry, looked up): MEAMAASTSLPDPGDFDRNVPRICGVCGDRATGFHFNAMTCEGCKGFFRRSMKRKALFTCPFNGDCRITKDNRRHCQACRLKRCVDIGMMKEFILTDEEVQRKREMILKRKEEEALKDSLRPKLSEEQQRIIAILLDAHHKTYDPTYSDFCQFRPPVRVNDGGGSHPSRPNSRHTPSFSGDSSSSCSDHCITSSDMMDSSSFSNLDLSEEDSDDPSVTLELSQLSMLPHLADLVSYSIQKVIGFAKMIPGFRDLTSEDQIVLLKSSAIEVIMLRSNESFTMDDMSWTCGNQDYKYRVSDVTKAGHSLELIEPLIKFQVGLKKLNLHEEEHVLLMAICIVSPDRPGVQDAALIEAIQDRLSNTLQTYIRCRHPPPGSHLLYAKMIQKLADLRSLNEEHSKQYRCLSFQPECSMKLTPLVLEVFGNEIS
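VDR–SRC2-3 interaction, FP format. Cmpds 23 nl via pintool, brief spin, 2 h ambient incubation.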
CCT chaperon mod: cytosolic chaperonin activity modulation; purified chaperonin ATPase assay, HTRF ADP detection, 30 min; activity change, % (test concentration not listed), hits read low; actives 0.3% (n = 360,000); in the data active means activity change below about -30%
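ATPase activity: ADP formed was measured by HTRF Transcreener (665/615 nm ratio) after 30 min at 37 deg C with 10 uM ATP. Compounds screened at one 76 uM concentration against 40 or 20 nM TRiC in Tris pH 7.4/KCl/MgCl2/DTT buffer.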
G9a block: inhibitors of human histone lysine methyltransferase G9a. Q96KQ7. G9a H3K9 monomethylation, AlphaScreen, 2 h. Potency, µM (highest dose often 102 µM), for the others: at the highest dose activity, negative = inhibition, usual class: inhibitors. actives 8.8% (n = 350,000); further: potency means the concentration at half of the fitted maximal effect; nearly all actives have a fitted effect of over 75% in size
Target sequence (Q96KQ7 913-1193 limits assumed): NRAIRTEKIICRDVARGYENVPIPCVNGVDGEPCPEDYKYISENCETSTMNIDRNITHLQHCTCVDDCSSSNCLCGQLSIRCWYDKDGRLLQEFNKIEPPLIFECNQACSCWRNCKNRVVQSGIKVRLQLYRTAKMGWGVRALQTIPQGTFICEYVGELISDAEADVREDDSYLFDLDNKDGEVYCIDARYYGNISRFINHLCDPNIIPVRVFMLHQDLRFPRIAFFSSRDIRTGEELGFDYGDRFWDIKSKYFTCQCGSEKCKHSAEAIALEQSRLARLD
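Compounds were preincubated with 20 nM G9a for 15 min, after which biotinylated H3K9 peptide (500 nM) and SAM (20 uM) started a 2 h room-temperature reaction. Monomethylated product was quantified by antibody-based AlphaScreen chemiluminescence.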
* marks the source's active call; other numbers are inactive results; [ ] = dose if it differs, or a comment. Unless noted, the call rests on the fitted dose curve; in most records, active means well fitted curve in the direction sought with a large enough effect; inconclusive means small, poorly fitted or top-dose-only effect, or another doubt; inactive means no such curve, though single readings can be large; an effect the other way counts as inactive or inconclusive. Unless noted, on the % scale 0 is the no-effect control and ±100 the full control effect.

Results for O=C(/C=C/c1ccc(-c2ccccc2[N+](=O)[O-])o1)c1ccc(F)cc1 ?
Sfp inh: 5.1%; MmCpn inh: 0.8%; PLK1 PBD block: -2.5%; VDR inh: -22.9%; CCT chaperon mod: -2.0; G9a block: 35.5µM*

How did COC(=O)C1=C(C)N(CCc2c[nH]c3ccccc23)C(=O)/C1=C\N(C)C do in these assays?
Sfp inh: 17.8µM*; MmCpn inh: 0.8%; PLK1 PBD block: 23.8µM*; VDR inh: inconclusive; CCT chaperon mod: 0.1; G9a block: inconclusive

Results for COc1cccc(NC(=O)CC(C)S(=O)(=O)c2ccc3c(c2)NC(=O)CO3)c1 (stereo unspecified) ?
VDR inh: 7.9%; G9a block: -6.1%[59 µM]

What do the screens show for `O=C(CSc1nnc2ccc(-c3ccccn3)nn12)Nc1cccc(F)c1`?
PLK1 PBD block: 6.4%; CCT chaperon mod: -44.9*

What do the screens show for `O=C(CSc1nnc(-c2ccccc2)n1-c1ccc(Cl)cc1)NNC(=S)Nc1ccccc1`?
Sfp inh: 6.3%; MmCpn inh: 0.6%; PLK1 PBD block: -25.4%; VDR inh: -13.5%; CCT chaperon mod: -3.2; G9a block: 10µM*

Results for CCc1ccc(S(=O)(=O)c2cn(C)c3ccc(C)cc3c2=O)cc1 ?
VDR inh: -2.2%; G9a block: -18.8%[59 µM]

What do the screens show for `O=C(CC1OC(=O)c2ccccc21)Nc1cc(Cl)ccc1N1CCCC1` (stereo unspecified)?
MmCpn inh: -1.3%; PLK1 PBD block: -1.5%; VDR inh: 1.4%; CCT chaperon mod: 1.2; G9a block: 56.2µM*

How did O=S(=O)(O)c1nc2ccccc2n1CCOc1ccccc1 do in these assays?
Sfp inh: 21.3%; MmCpn inh: 0.3%; PLK1 PBD block: -3.1%; VDR inh: -7.7%; CCT chaperon mod: -0.7; G9a block: 50.1µM*

What do the screens show for `CC1(C)CC(=O)N(CC(=O)NCc2ccccc2)c2ccccc2S1(=O)=O`?
Sfp inh: -3.4%; MmCpn inh: 2.1%; PLK1 PBD block: -8.1%; VDR inh: 8.0%; CCT chaperon mod: 1.3; G9a block: 17.8%[59 µM]

What do the screens show for `NC(=O)c1ccc(NC(=O)CCc2nc3ccccc3s2)cc1`?
Sfp inh: -19.2%; MmCpn inh: -0.1%; PLK1 PBD block: -13.4%; VDR inh: -13.5%; CCT chaperon mod: 0.3; G9a block: 35.5µM*

What do the screens show for `O=C(CSc1n[nH]c(=O)[nH]c1=O)c1ccccc1`?
Sfp inh: -16.6%; MmCpn inh: 1.2%; PLK1 PBD block: -24.0%; VDR inh: 4.3%; CCT chaperon mod: -0.5; G9a block: inconclusive

What do the screens show for `Cc1ccc(N2C(=O)C(CC(=O)Nc3ccc(F)cc3)N(Cc3ccc4c(c3)OCO4)C2=O)cc1` (stereo unspecified)?
VDR inh: -4.2%; G9a block: -2.1%[59 µM]

What do the screens show for `Cc1cc(N(CCO)CCO)ccc1C(c1ccc(N(CCO)CCO)cc1C)c1ccccc1Cl`?
Sfp inh: inconclusive; MmCpn inh: 1.7%; PLK1 PBD block: -0.8%; VDR inh: -15.1%; CCT chaperon mod: -1.0; G9a block: 7.94µM*

Results for Cc1nn(-c2ccccc2)c(C)c1/C=N\NS(=O)(=O)c1ccc(Cl)cc1 ?
Sfp inh: 7.9%; MmCpn inh: -1.1%; PLK1 PBD block: -10.8%; VDR inh: 12.1%; CCT chaperon mod: -0.8; G9a block: 3.16µM*

Results for CCCN1C(=O)/C(=C\C=C2/Sc3ccccc3N2CCO)SC1=S ?
Sfp inh: inconclusive; MmCpn inh: -0.9%; PLK1 PBD block: -12.9%; VDR inh: 157.5%; CCT chaperon mod: -0.2; G9a block: inconclusive

How did CCc1ccc(NC(=O)C2CCN(S(=O)(=O)c3ccc4[nH]c5c(c4c3)CCCCC5)CC2)cc1 do in these assays?
VDR inh: 15.6%; G9a block: inconclusive

What do the screens show for `Nc1[nH]n2c(=O)cc(-c3ccccc3)nc2c1N=Nc1ccc(S(N)(=O)=O)cc1`?
Sfp inh: 2.9%; MmCpn inh: -0.2%; PLK1 PBD block: -7.6%; VDR inh: -5.0%; CCT chaperon mod: 0.3; G9a block: 35.5µM*

How did Cc1c(C(=O)Nc2ccc(-c3nc4cc(Cl)ccc4o3)cc2)oc2ccccc12 do in these assays?
VDR inh: 0.5%; G9a block: -34.9%[59 µM]

Results for Cc1ccc(-c2csc(N)n2)s1 ?
Sfp inh: 35.5µM*; MmCpn inh: -1.2%; PLK1 PBD block: -23.3%; VDR inh: inconclusive; CCT chaperon mod: -1.6; G9a block: inconclusive

What do the screens show for `CCOc1ccc(C2CC(=O)N(c3cccc(F)c3)C3=C2C(=O)OC3)cc1` (stereo unspecified)?
VDR inh: -5.7%; G9a block: 12.6%[59 µM]

Results for CN(C)S(=O)(=O)c1ccc(NC(=S)NC(=O)c2ccc(Br)o2)cc1 ?
Sfp inh: 56.2µM*; MmCpn inh: -1.7%; G9a block: 56.2µM*

Results for O=C1/C(=C\c2ccc(O)c(O)c2)SC(=S)N1Cc1ccccc1 ?
Sfp inh: -19.3%; MmCpn inh: 0.7%; PLK1 PBD block: 15.6%; VDR inh: -2.5%; CCT chaperon mod: -1.0; G9a block: 3.98µM*

What do the screens show for `CCCC1C2CN(C(C)C)CC=C2C(C#N)=C(N)C1(C#N)C#N` (stereo unspecified)?
Sfp inh: -6.1%; MmCpn inh: -2.6%; PLK1 PBD block: inconclusive; VDR inh: -24.5%; CCT chaperon mod: 1.1; G9a block: 39.8µM*

How did Cc1ccc(NC(=O)CSc2ccc(C(N)=O)cc2[N+](=O)[O-])cc1 do in these assays?
Sfp inh: 11.6%; MmCpn inh: -2.2%; PLK1 PBD block: -9.8%; VDR inh: -19.2%; CCT chaperon mod: -0.9; G9a block: -7.7%[59 µM]

What do the screens show for `O=C(CNC1CCCC1)Nc1ccc(N2CCCCCC2)cc1`?
Sfp inh: inconclusive; MmCpn inh: -3.4%; PLK1 PBD block: -6.2%; VDR inh: -4.0%; CCT chaperon mod: -0.4; G9a block: 5.62µM*

What do the screens show for `Cc1ccc(CNC(=O)CN2C(=O)C3(SCC(=O)N3c3cc(C)cc(C)c3)c3ccccc32)cc1` (stereo unspecified)?
VDR inh: 2.9%; G9a block: -37.3%[59 µM]

Results for O=C(O)c1ccc(S(=O)(=O)N[C@H](Cc2c[nH]c3ccccc23)C(=O)O)cc1 ?
Sfp inh: -8.5%; MmCpn inh: 0.7%; G9a block: -42.8%[12.7 µM]
